Data from PubChem BioAssay (NCI).
This is part of a sample that, as a whole, favours compounds with a hit. Of some 83,000 tested, about 20% had one in any assay.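 Cells were grown in 96-well plates and exposed to the test compound at a single concentration for 48 hours; results are reported as percent growth, with values below 10 considered active.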 Values without a mark were called inactive. Activity calls are given as the source filed them.

Each molecule was assayed on SW-620 colon (assay: NCI-60 one-dose screen, 48 h (100 = growth as untreated, 0 = no growth, -100 = all killed)). Conditions: 10 µM unless noted.

Structure (SMILES)	growth
COc1ccc2c(c1)c(-c1nc(-c3cn(C)c4ccncc34)cs1)cn2C	-77.5% (active)
O=C(OCC(O)(CO)C(=O)NC12CC3CC(CC(C3)C1)C2)c1ccc(Cl)cc1 (configuration not stated)	103%
Cn1ccnc1C(=O)/C=C/c1ccc(CC(=O)Nc2cc(F)c(F)c(F)c2)cc1	9% (active)
Cc1ccc(Nc2cc(N)nc(N)n2)cc1	102%
Cc1nc2ccccc2c(/C=C/c2ccc(Cl)cc2)c1C(=O)/C=C/c1ccccc1	1.45% (active)
NS(=O)(=O)Oc1cccc(-c2nc3sccn3c2-c2ccccc2)c1	35.5%

What follows are molecules tested on MCF7 breast in the same assay as above. Conditions: 10 µM unless noted.

Structure (SMILES)	growth
CNC(=O)c1cc(Oc2ccc3nc(NC(=O)Nc4ccc(F)cc4F)sc3c2)ccn1	66.8%
CCOC(=O)c1c2c(n3ccc(NC(=O)CCN4CCCC4)cc13)C(=O)c1ncccc1C2=O	-66.6% (active)
CNC(=O)c1cc(Oc2ccc3nc(NC(=O)c4cc(C(F)(F)F)cc(C(F)(F)F)c4)sc3c2)ccn1	9.82% (active)
CC(=O)CC(=O)c1ccccc1.[Cu+2]	75.1%
O=c1c2cccc3c(N4CCOCC4)ccc(c32)c2nc3ccccc3n12	24%
CN(C)C(=O)OCc1ccc2c(Cl)cc(Cl)c(O)c2n1	32.4%
COc1ccc(-c2ccc(-c3ccc(C(=N)N)nc3)s2)cc1	-65.5% (active)
CN1CCN(c2ccc(Nc3ncc4[nH]c(=O)n(Cc5ccccc5N)c4n3)cc2)CC1	87.8%
NC(=N\N=C/c1ccc(Cl)cc1Cl)/C(N)=N\N=C/c1ccc(Cl)cc1Cl	87%
C=C1C(=O)O[C@H]2[C@H]1CC/C(COC(=O)NCc1ccc(Cn3c(=O)sn(CCCC)c3=O)cc1)=C\CC[C@@]1(C)O[C@@H]21	7.24% (active)
FC(F)(F)c1cccc(-c2nnn(Cc3cc(-c4cccc(Cl)c4)no3)n2)c1	99.1%
O=C(c1ccc(F)cc1)C1CCN(CCn2c(=O)[nH]c3ccccc3c2=O)CC1	97.6%
Cc1ccc(C2(C)NC(=O)N(CC(=O)Nc3cccc(C)c3)C2=O)cc1 (configuration not stated)	91.2%
COc1ccc(C(=O)C2OC3=C(C(=O)CC(C)(C)C3)C2c2cccc(Oc3ccccc3)c2)cc1 (configuration not stated)	89.3%
CC1(C)C2=C(C(=O)N1Cc1ccccc1)C(c1ccco1)N(C(=O)C1CCC1)CCN2 (configuration not stated)	103%
COc1ccc(Nc2nccc(Nc3ccc4[nH]ncc4c3)n2)cc1	13.3%

Structure (SMILES)	growth
Cc1nn(-c2ccccc2)c(Oc2ccccc2)c1/C=N/NC(=O)Cn1c(=O)sc2ccccc21	25.4%
CCN1C(=O)N(CC)C2C1NC(=S)N2/N=C/C=C/c1cccs1 (configuration not stated)	18.3%
O=C(Nc1ncc(Cc2ccc(Cl)cc2)s1)c1ccc2c(c1)OCCO2	10.2%
C#Cc1ccc(NC(=O)Cc2ccc(/C=C/C(=O)c3nccn3C)cc2)cc1	21.5%
CN(C)CCOc1nc2c3cc([N+](=O)[O-])ccc3nn2c2ccccc12	16.7%
CCN(CC)CCCC(Nc1c2ccc(Cl)cc2nc2ccc(OC)cc12)c1ccncc1 (configuration not stated)	61.2%
CCOC(=O)c1cnc2sc(-c3ccc(OC)cc3)nc2c1Cl	88%
COc1ccc2c(O)cc3c(c2c1)[C@H](CCl)CN3C(=O)c1cc2cc(NC(=O)CCN3CCOCC3)ccc2[se]1	-48% (active)
Oc1ccc(Cc2ccc(O)c3ncccc23)c2cccnc12	3.18% (active)
CO[C@]12C=C/C(=C(/C(=O)OCc3cccnc3)C(=O)CCCCCCCC[C@]3(OC)C=C/C(=C(/C(=O)OCc4cccnc4)C(=O)CCCCCCCC1)O3)O2	-56.3% (active)
CC(C)=CCC[C@](C)(O)C1CC[C@]2(C)[C@@H]1CC[C@@H]1[C@@]3(C)CC/C(=N\OCCC#N)C(C)(C)[C@@H]3CC[C@]12C (some centres not stated)	63.2%
Cn1cc(-c2ccc3c(Nc4cccc(NC(=O)Nc5cccc(F)c5)c4)ncnc3c2)cn1	22.1%
O=c1oc2ccccc2cc1-c1nn(-c2ccccc2)cc1/C=N/Nc1nc(-c2ccccc2)c(N=Nc2ccccc2)s1	44.3%
CCCNNC(=O)c1ccc(CNC(=O)/C=C/c2ccccc2)cc1	30.6% [2.5 µM]
C=C(CNCCO)[C@@H]1CC[C@]2(CO)CC[C@]3(C)[C@H](CC[C@@H]4[C@@]5(C)CCC(NCCO)C(C)(C)[C@@H]5CC[C@]43C)[C@@H]12 (some centres not stated)	47.4%
